# In the library only some 2.9% were active in any assay of this set; here they are far more common.
# LDHA inh – inhibitors of human lactate dehydrogenase A. P00338. purified LDHA, NADH/diaphorase-resazurin fluorescence; active compounds read low. AID 1347041. hit rate 0.15% among 480,000. activity change, % (values are at about 110 or 230 µM); in the data active means activity change below about -30%; inconclusive means mostly about -25% to -30%;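 further: plate controls were DMSO wells for no effect and wells without enzyme for full effect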
#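 Remaining NADH was detected by diaphorase (0.133 mg/mL) converting 37 µM resazurin to fluorescent resorufin, read at 0 and 20 minutes. The preceding 5-minute room-temperature reaction used 2 nM LDHA, 0.2 mM sodium pyruvate and 0.06 mM NADH at pH 7.4.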
# GLP-1R inv ag – acts as inverse agonist at human GLP-1 receptor; P43220; hit rate 1.6% among 410,000; Potency, µM (top dose mostly 38.3 µM), inactives show at the highest dose activity change, negative = inhibition, usual class: inhibitors; HEK293 GLP-1R CRE-luciferase, luminescence, 24 h; GLP-1R form is constitutively active; further: potency means the concentration at half of the fitted maximal effect; on the % scale 0 is the no-effect control and ±100 the full control effect; nearly all actives have a fitted effect of over 55% in size
# Target sequence (P43220 whole entry, looked up): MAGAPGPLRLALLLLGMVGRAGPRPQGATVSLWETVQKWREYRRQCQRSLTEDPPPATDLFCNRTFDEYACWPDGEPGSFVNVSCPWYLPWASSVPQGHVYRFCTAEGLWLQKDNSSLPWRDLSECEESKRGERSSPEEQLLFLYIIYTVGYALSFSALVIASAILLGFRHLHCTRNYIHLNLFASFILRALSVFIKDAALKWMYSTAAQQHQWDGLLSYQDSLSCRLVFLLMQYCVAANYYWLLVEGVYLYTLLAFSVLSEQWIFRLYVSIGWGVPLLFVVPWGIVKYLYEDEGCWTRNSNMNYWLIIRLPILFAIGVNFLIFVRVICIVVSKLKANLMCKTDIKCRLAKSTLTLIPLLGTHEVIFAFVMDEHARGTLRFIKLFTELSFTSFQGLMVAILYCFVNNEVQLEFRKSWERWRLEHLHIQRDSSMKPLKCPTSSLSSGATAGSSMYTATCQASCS
#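 Using stably transfected HEK293 (constitutively active GLP-1R, cAMP-luciferase reporter), compounds were incubated 24 hr and luciferase measured by luminescence.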
# p53 reactivator – mutant p53 re-activation in reporter cells | H1299 p53-A138V BP100-luciferase reporter, luminescence, 24 h | Potency, µM (top dose mostly 92.2 µM), for inactives: at the top dose activity change, positive = activation, actives largely listed as activators | hit rate 0.063% among 320,000 | AID 504706; further: potency means the concentration at half of the fitted maximal effect; % of control where 0% means no effect; nearly all actives have a fitted effect of over 45% in size
#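 H1299 (p53-null), stable ts p53-A138V + BP100-Luc; 1000 cells/well, Opti-MEM/10% FBS; cpd 4 pt, 1:5; 24 h, 37 deg C, 5% CO2; detection reagent 10 min RT; luminescence.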
# ClpP mod – qHTS Assay for Activators of ClpP | ATP-dependent Clp protease proteolytic subunit (Bacillus subtilis (strain 168)), P80244 | purified B. subtilis ClpP, FRET peptide cleavage, 20 min | Potency, µM (series often up to 57.5 µM), for inactives: at the top dose activity change, negative = active | hit rate 1.9% among 340,000 | AID 651965, 2013; active means well fitted falling curve with a large enough effect; inconclusive means small, poorly fitted or top-dose-only effect; inactive means no such curve, though single readings can be large or run the other way; further: potency means the concentration at half of the fitted maximal effect; the source files actives as falling curves though it sought activators and does not explain the sign; nearly all actives have a fitted effect of over 65% in size
# Target sequence (P80244 whole entry, looked up): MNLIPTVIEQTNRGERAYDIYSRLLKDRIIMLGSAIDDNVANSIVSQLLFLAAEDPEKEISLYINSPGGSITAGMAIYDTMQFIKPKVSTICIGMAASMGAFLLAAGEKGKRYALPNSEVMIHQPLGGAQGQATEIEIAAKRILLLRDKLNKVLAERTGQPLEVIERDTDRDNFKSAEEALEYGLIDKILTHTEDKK
#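 ClpP 10 microg/mL final, pH 8 Tris/KCl buffer with BSA, glycerol, Tween-20; compound pinned in; FRET-FV substrate; RT 20 min; Ex320/Em430; ΔFRET vs ADEP 5.8 microM, DMSO, no enzyme.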
# GLP1R ag – activates the human GLP-1 receptor; P43220; HEK293 GLP-1R CRE-luciferase, luminescence, 4-6 h; cells express a hypersensitive GLP-1R form; Potency, µM (series often up to 45.6 µM), for the others: at the highest dose activation, usual class: activators; hit rate 0.007% among 380,000; further: potency means the concentration at half of the fitted maximal effect; % of control where 0% means no effect
# GLP1R cytotox – cytotoxicity counter-screen for GLP-1 receptor inverse agonists; HEK293 cAMP-luciferase reporter cells, luminescence, 24 h; Potency, µM (titrated, usually from 38.3 µM), inactives show at the highest dose activity change, negative = inhibition, usual class: inhibitors; hit rate 0.13% among 410,000;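 further: loss of luciferase light is scored as toxicity; potency means the concentration at half of the fitted maximal effect; on the % scale 0 is the no-effect control and ±100 the full control effect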
#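 Seeding density was 200 cells/uL; after overnight-length (12 h) culture, 23 nL compounds went on for 24 h at 37 °C. Readout used a luciferase detection reagent, luminescence taken after 12 min at room temperature.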
# The depositor's hits bear a star; ? = inconclusive; / = no result given. Unless noted, the call rests on the fitted dose curve; in most records, active means well fitted curve in the direction sought with a large enough effect; inconclusive means small, poorly fitted or top-dose-only effect, or another doubt; inactive means no such curve, though single readings can be large; an effect the other way counts as inactive or inconclusive.
SMILES,LDHA inh,GLP-1R inv ag,p53 reactivator,ClpP mod,GLP1R ag,GLP1R cytotox
Cc1cccc(C)c1OCC(O)CN1CCc2ccccc2C1 (centres undefined),-2,10µM*,/,1%,2%,1%
CN(C)CCCNc1oc(-c2cccc(Cl)c2)nc1C#N,2,6.3µM*,12%,?,-2%,-2%
CCOC(=O)C(=O)N(Nc1ccc(C)cc1)c1ccc(C)cc1,-2,?,5%,/,33%,-1%
CC1(C)CC(NC(=O)/C=C/C(=O)NC2CC(C)(C)NC(C)(C)C2)CC(C)(C)N1,-2,/,/,/,/,/
Brc1ccc2c(c1)C(C1=NCCN1)c1ccccc1CS2 (centres undefined),-7,1.4µM*,-5%,-1%,-3%,-6%
Cc1ccccc1NC(=O)Cn1c(=O)n(CCCC(=O)NCc2ccc3c(c2)OCO3)c(=O)c2ccccc21,-8,6%,/,-2%,-1%,4%
CC(C)(C)OC(=O)NCCCCCNC(=O)c1ncn2c1c(=O)[nH]c1ccccc12,2,33%,/,4%,8%,1%
COC(=O)c1oc2nc(C)cc(C)c2c1N,-5,40%,-2%,28µM*,-7%,-7%
Cc1ccc(N2CC(NS(=O)(=O)c3cccnc3)CC2=O)cc1 (centres undefined),-4,5%,0%,-7%,0%,3%
O=C1c2cc(Br)ccc2N(Cc2ccc(Br)cc2)S(=O)(=O)C1c1cc(Cl)c(Cl)cc1[N+](=O)[O-] (centres undefined),-43*,?,4%,1%,-5%,-10%
COCc1cc(=O)n2[nH]c(C)cc2n1,-2,5%,14%,18µM*,-2%,0%
Cc1ccccc1CN(CC(=O)Nc1cccc([N+](=O)[O-])c1)S(=O)(=O)c1ccc(Cl)cc1,3,?,28%,1%,-4%,?
O=C(c1ccc(Cl)c(Cl)c1)N1CCC(=O)N(C(COCc2ccc(Cl)cc2)Cc2ccccc2)CC1 (centres undefined),2,10µM*,-3%,0%,0%,16%
Cc1cc(OCC(=O)N(C)Cc2ccccc2)ccc1Br,-1,10µM*,15%,1%,3%,4%
N#CC(CCc1ccccn1)c1ccccc1 (centres undefined),-10,14%,/,-2%,-5%,0%
CN(CC(=O)Nc1cccc(F)c1)C(=O)c1cc2c(s1)CCCCC2,-4,?,-15%,/,13%,-8%
O=C1CC(C(=O)N2CCN(c3ccccn3)CC2)CN1Cc1ccccc1Cl (centres undefined),1,11%,2%,32µM*,1%,8%
CCCCc1cc(=O)oc2cc(C)cc(OCC(=O)O)c12,2,4%,1%,8.9µM*,-10%,0%
O=C(Cn1c(=O)sc2ccccc21)OC(CCl)CCl,-5,-21%,-5%,1%,-13%,-1%
CCC1=NN(C(=O)c2cccc([N+](=O)[O-])c2)C(O)(c2ccc(C)cc2)C1 (centres undefined),1,?,7%,0%,1%,14%
COc1ccc(CCNC(=O)C(=O)NCC(c2cccs2)S(=O)(=O)c2ccccc2)cc1 (centres undefined),-13,-11%,/,-2%,/,-11%
OCc1ccc(O)c2ncccc12,6,10µM*,-3%,1%,-23%,?
CCn1c(NCc2ccccc2NS(=O)(=O)c2ccc(C)cc2)nc2ccccc21,-3,?,10%,1%,-5%,-27%
COC(=O)C1=CNC=C(C(=O)OC)C1c1cccc(Br)c1,-18,/,/,/,/,/
Clc1ccc(-c2csc(N/N=C\c3cccnc3)n2)cc1,-10,-28%,3%,2%,4%,-15%
SMILES,LDHA inh,GLP-1R inv ag,p53 reactivator,ClpP mod,GLP1R ag,GLP1R cytotox
O=S(=O)(c1ccc2ccccc2c1)N1CCN(C(=S)Nc2ccc(F)c(Cl)c2)CC1,-8,4.5µM*,1%,-3%,-4%,-22%
COc1cc(C(=O)Nc2ccccc2OCC2CCCO2)cc(OC)c1OC (centres undefined),7,/,/,/,/,/
COc1ccc(CCNC(=O)c2cnc3sc(N4CCOCC4)nn3c2=O)cc1,-2,-2%,/,28µM*,/,0%
O=S(=O)(c1cccc(C(F)(F)F)c1)N1CCC(c2cc(-c3cccc4ccccc34)n[nH]2)CC1,-1,8.9µM*,-7%,?,2%,-3%
CCc1ccc(CNC(=O)C2CCN(C(=O)c3ccc(-n4ccc5ccccc54)s3)CC2)cc1,-20,-18%,/,35µM*,/,1%
Nc1cc(S(=O)(=O)N2CCCCC2)ccc1Oc1ccc(Cl)cc1,-4,?,4%,-8%,0%,0%
C=Cc1ccc(Cn2c(C)c(C(=O)NCc3ccc4c(c3)OCCO4)sc2=O)cc1,-3,-27%,/,-2%,3%,-10%
CC[N+]1(CC)CC2=Cc3c(ccc4ccccc34)CC2C1 (centres undefined),0,-13%,-4%,25µM*,-14%,-9%
CCOC(=O)Cc1[nH]nc2c1C(c1cccc(OC)c1OC)C(C#N)=C(N)O2 (centres undefined),-5,0%,-5%,-4%,2%,-23%
NC(=O)CCN1CCN(CCOC2Cc3cc(Cl)ccc3Sc3ccccc32)CC1 (centres undefined),-2,?,-10%,2%,14%,?
COc1ccc(-c2csc(C(NC(C)=O)c3cccc(OC)c3)n2)cc1 (centres undefined),-3,-12%,/,0%,6%,-5%
O=C(O)CCN1C(=O)/C(=C\c2cccc(OCC(=O)Nc3ccc(Cl)cc3)c2)SC1=S,-23,-6%,15%,0%,5%,?
COCCNC(=S)N/N=C(\C)c1ccccc1OC,-3,?,17%,2.8µM*,8%,?
Nn1c(Cc2ccccc2)nc2sc3c(c2c1=O)CCC3,-14,-3%,-4%,-2%,0%,-1%
CC1CCC2(CC1)NC(=O)N(Cc1cccc(C(F)(F)F)c1)C2=O (centres undefined),7,2.2µM*,-3%,/,7%,3%
CC(C)(C)OC(=O)[C@H](Cc1ccccc1)NC(=O)c1ncn2c1c(=O)[nH]c1ccc(Br)cc12,-3,15%,/,7.9µM*,-1%,-24%
OCCN(CCO)c1nc2ccccc2[nH]1,-8,-8%,0%,/,4%,-7%
COc1cc(Cl)ccc1NC(=S)N(CCN(C)C)C(C)c1ccncc1 (centres undefined),1,?,-4%,1%,0%,-6%
N/C(=N\OC(=O)c1cccc(F)c1)c1ccccn1,-7,9%,3%,-3%,-3%,4%
CN(Cc1ccc(C(F)(F)F)cc1)C(=O)c1ccc(Oc2ccccc2)cc1,3,10µM*,4%,-1%,0%,4%

# Screens (PubChem BioAssay)
